Experimental data from PubChem BioAssay (NCI).
About 83,000 compounds went through this panel and 20% of them were active in at least one assay; those are over-represented in the sample as a whole.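 Step 1: grow cells in 96-well plates. Step 2: add test compound at a single concentration. Step 3: incubate 48 h. Step 4: record percent growth.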 A number with no mark means an inactive call. Calls of active or inactive are those of the source.

tested on: HCC-2998 colon; experiment: NCI-60 one-dose screen, 48 h (100 = growth as untreated, 0 = no growth, -100 = all killed); details: 10 µM unless noted
Description: Growth inhibition of the HCC-2998 human tumor cell line is measured as a screen for anti-cancer activity. Cells are grown in 96 well plates and exposed to the test compound for 48 hours. Compounds are tested at a single concentration, which is 10^-5 M for most compounds. The reported endpoint is percent growth (GI% or GIPRCNT), where numbers from 0 - 100% represent growth inhibition, and numbers from -100% - 0 represent cell death. For example, a value of 40 represents 60% growth inhibition. A value of 0 means no net growth occurred over the course of the experiment. A value of -40 indicates 40% of cells at the beginning of the experiment died by the end of the experiment. A value of -100 means all cells are dead at the end of the experiment.
NCI-60 Human Tumor Cell Lines Screen was performed using the standard one-dose NCI protocol, which is described in more detail at https://dtp.cancer.gov/discovery_development/nci-60/default.htm.
Compounds with GIPRCNT values below 10 were considered active. Activity score was based on GIPRCNT using the following formula: […]
Score is 0 for GIPRCNT values of 100 or above, 50 for GIPRCNT values of 0, and 100 for GIPRCNT values of -100.

Row | Structure (SMILES) | growth
1 | CN(C)c1ccc2cc3c(cc2c1)Oc1ccccc1N3.[Cl][Zn][Cl] | 103%
2 | O=C(c1ccccc1)c1cc2ccccc2oc1=O | 118%
3 | O=C(CCl)N1c2ccccc2Sc2c1ccc1ccccc21 | 98.5%
4 | COC(=O)c1nc(=S)[nH]c(C(=O)OC)c1C(=O)c1ccc(Cl)c(Cl)c1 | 113%
5 | NC(=S)N/N=C\c1nccc2c(N)cccc12 | 44.4%
6 | OC(c1cc(-c2ccc(Cl)cc2)nc2c(Cl)cccc12)C1CCCCN1 (stereo not given) | -68.9% (active)
7 | O=C1C=CC(=O)c2c(O)c(CO)c(CO)c(O)c21 | 108%
8 | CC(=O)Nc1ccc(C(=O)CCl)cc1 | 102%
9 | CCC1CCCCN1C(=S)N/N=C(\C)c1ccccn1 (stereo not given) | 17.9%
10 | Nc1cc(-c2ccccc2)ccc1O | 83.8%
11 | c1ccc2sc(SSN3CC4CCC(CC4)C3)nc2c1 | 123%
12 | O=C1C(=O)c2cc([N+](=O)[O-])ccc2-c2ccccc21 | 65.9%
13 | COc1cc(/C=C2\SC(=S)N(/C=C/c3nc4ccccc4[nH]c3=O)C2=O)cc(OC)c1OC | 87.5%
14 | CCC[CH2][Sn]1([CH2]CCC)[O]C2C(CO)OC(n3ccc(N)nc3=O)C2[O]1 (stereo not given) | -19.2% (active)
15 | CCCCC(CCc1ccc([N+](=O)[O-])cc1)(C(C)=O)C(=O)OCC (stereo not given) | 109%
16 | COc1cccc2c1C(=O)c1c(O)c3c(c(O)c1C2=O)C[C@@](O)(C(=O)CO)C[C@@H]3OC1CC(OC(C)=O)C(OC(C)=O)C(C)O1 (stereo not given in full) | -72% (active)
17 | OCCOSCCO | 111%
18 | NCCCN(CCCN)CCCNCc1c2ccccc2c(CNCCCN(CCCN)CCCN)c2ccccc12 | 97.6%
19 | CC1(C)OC2C(COC(c3ccccc3)(c3ccccc3)c3ccccc3)OC(c3c[nH]c4c(N)ncnc34)C2O1 (stereo not given) | 85.7%
20 | CC1(C)N=c2cc3c(cc2N1c1ccc(Cl)cc1)=Nc1ccccc1N3c1ccc(Cl)cc1 | 36.9%

Row | Structure (SMILES) | growth
21 | CN(C)CCSC1=Nc2ccc(Cl)cc2C(c2ccccc2Cl)N(C)C1 (stereo not given) | 81%
22 | CSc1nc(C)c(C(=O)CCN2CCN(c3ccccn3)CC2)s1 | 106%
23 | O=C1c2ccccc2Cc2cccc(Cl)c21 | 81%
24 | CCCCCCCCCCCC[N+]1(CCCCCCCCCCCC)CCCC(C)C1 (stereo not given) | -96.6% (active)
25 | O=C(Nc1ccc(Cl)c(Cl)c1)OCc1ccco1 | 56.4%
26 | CC(C)c1ccc(Nc2n[nH]c(=S)s2)cc1 | 91%
27 | NC(CS/C(Cl)=C/Cl)C(=O)O (stereo not given) | 102%
28 | Nc1nc2ncc(CNc3ccc(C(=O)NC(CCC(=O)NC(CCC(=O)NC(CCC(=O)NC(CCC(=O)NC(CCC(=O)O)C(=O)O)C(=O)O)C(=O)O)C(=O)O)C(=O)O)cc3)nc2c(=O)[nH]1 (stereo not given) | 117%
29 | CC1(C)OCC(COC(c2ccccc2)(c2ccccc2)c2ccccc2)O1 (stereo not given) | 97.4%
30 | CCCCCCCCCCCC1=NCCCN1CCCC | 75.7%
31 | CCOc1ccc(C(C[N+](=O)[O-])Sc2ccccc2N)cc1 (stereo not given) | -82.3% (active)
32 | O=C(c1ccccc1)N(CCCl)C(=O)N(CCCl)C(=O)c1ccccc1 | 104%
33 | CN1CCC(CN2c3ccccc3Sc3ccccc32)C1 (stereo not given) | 41.4%
34 | c1csc(-c2[nH]nc3c2CCc2ccccc2-3)c1 | 43.6%
35 | O=C(O)c1ccc2c(c1)C(=O)c1ccccc1C2=O | 104%
36 | CCN(CC)CC(O)CNc1ccc(NCC2CO2)c2c1C(=O)c1ccccc1C2=O (stereo not given) | -83.5% (active)
37 | Cc1cc(C)c([I+]c2c(C)cc(C)cc2C)c(C)c1 | -85.5% (active)
38 | O=C(Cc1ccccc1)C(F)(F)F | 108%
39 | N#CC(I)CS(=O)(=O)c1ccccc1 (stereo not given) | 107%
40 | COC(=O)c1ccc(=O)c2nc3/c(=C/O)c(O)cc(=O)c3[nH]c12 | 24.9%
